{"source": "PubChem BioAssay AID1626", "about": "(SRMLSC, 2009)", "note": "“And” between values parts separate entries of the source, which are not always exact repeats. Equal entries are not always repeated. The campaign covered roughly 220,000 compounds. About 2,000 (0.91%) were called active. Another 2% or so got no clear call; they are omitted. The list is a sample of the results. Measured potencies and affinities stand elsewhere. Unmarked numbers belong to inactive results. Cut-off read from the data, not from the text of the source: inconclusive = inhibition above about 80% without an active follow-up result; inactive = below that; test concentration not stated here.", "data": [{"test": "M. tuberculosis H37Rv growth inhibitors, H37Rv strain (AID 1626);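 note: bacteria incubated seven days before Alamar blue readout; 0% = bacteria only wells and 100% = bacteria with antibiotic wells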", "details": "hits give high values, concentration not given here", "values": [{"compound": "Cc1sc2nc(CN3CCOCC3)nc(Cl)c2c1C", "inhibition": "1.93%"}, {"compound": "Cc1sc2nc(CN3CCOCC3)nc(N3CCOCC3)c2c1C", "inhibition": "-5.18%"}, {"compound": "COC(=O)C1(C(F)(F)F)N=C2Sc3ccccc3N2C(N2CCOCC2)=N1", "note": "(centres undefined)", "inhibition": "-2.56%"}, {"compound": "N#Cc1ccc(-c2ccc(OCC(=O)NCCc3ccccc3)cc2)cc1", "inhibition": "7.81%"}, {"compound": "COc1ccc(CCNC(=O)COc2ccc(-c3ccc(C#N)cc3)cc2)cc1", "inhibition": "-19.4%"}, {"compound": "CN(C)c1ccc(NC(=O)N2CCOCC2)cc1", "inhibition": "-3.81%"}, {"compound": "N#Cc1c(NC(=O)CN2C(=O)c3ccccc3C2=O)oc(-c2ccccc2)c1-c1ccccc1", "inhibition": "-4.11%"}, {"compound": "Cc1[nH]c2ccccc2c1C(=O)C(=O)NCC1CCCO1", "note": "(centres undefined)", "inhibition": "7.05%"}, {"compound": "Cc1ccc(-c2csc(-c3ccncc3)n2)cc1", "inhibition": "-6.57%"}, {"compound": "Brc1ccc(-c2csc(Nc3nc(-c4ccc(Br)cc4)cs3)n2)cc1", "inhibition": "7.47%"}, {"compound": "Brc1ccc(-c2csc(-c3ccncc3)n2)cc1", "inhibition": "40.3%"}, {"compound": "CCCOc1ccc(-c2nc(-c3ccc(N)cc3)cs2)cc1", "inhibition": "1.99%"}, {"compound": "Cc1nc(N2CCN(c3ccccc3)CC2)[nH]c(=O)c1CCC(C)C", "inhibition": "6.58%"}, {"compound": "Nc1nc(SCC(=O)N2CCCc3ccccc32)n(-c2ccccc2)n1", "inhibition": "-0.56%"}, {"compound": "CCC1S/C(=N\\S(=O)(=O)c2cccs2)N(C2CCCCC2)C1=O", "note": "(centres undefined)", "inhibition": "-5.04%"}, {"compound": "CC1(C)Cc2c(sc(NC(=O)Cc3ccccc3)c2C#N)CO1", "inhibition": "-0.57%"}, {"compound": "O=C(NC1CCCCC1)N(Cc1nc2ccccc2c(=O)[nH]1)C1CCCCC1", "inhibition": "12.6%"}, {"compound": "Cc1ccc(Oc2nc(CN3CCOCC3)nc3sc4c(c23)CCC(C)C4)cc1C", "note": "(centres undefined)", "inhibition": "40.8%"}, {"compound": "Cc1cccc(Oc2nc(CN3CCOCC3)nc3sc4c(c23)CCCC4)c1", "inhibition": "14%"}, {"compound": "O=C(Nc1ccc2c3c(cccc13)CC2)c1cccc([N+](=O)[O-])c1", "inhibition": "2.05%"}, {"compound": "COC(=O)[C@H](CC(C)C)NC(=O)NCc1ccc(Cl)cc1", "inhibition": "-2%"}, {"compound": "O=C(/C=C/c1ccccc1Cl)NCc1ccccc1", "inhibition": "-0.07%"}, {"compound": "CC(Cc1ccccc1)NC(=O)/C=C/c1ccc(Cl)cc1", "note": "(centres undefined)", "inhibition": "-0.45%"}, {"compound": "CCC(CC)NC(=O)/C=C/c1ccccc1Cl", "inhibition": "-14.3%"}, {"compound": "CCOC(=O)Nc1ccc2c(c1)nc(CN1CCOCC1)n2C", "inhibition": "-2.73%"}, {"compound": "Cc1ccc2nc(N(CCCN(C)C)C(=O)c3ccc(S(=O)(=O)N(C)C)cc3)sc2c1", "inhibition": "-7.66%"}, {"compound": "CN(C)CCCN(C(=O)c1ccc2c(c1)CCCC2)c1nc2ccc(F)cc2s1", "inhibition": "62.6%"}, {"compound": "N#Cc1cnn2c1nc(N1CCOCC1)c1ccccc12", "inhibition": "3.61%"}, {"compound": "O=C(O)c1ccc(/C=N/NC(=O)c2ccc(NS(=O)(=O)c3cccs3)cc2)cc1", "inhibition": "7.29%"}, {"compound": "CC(=O)/C(=C/N(C)C)C(=O)Nc1ccc(Cl)cc1Cl", "inhibition": "5.27%"}, {"compound": "CN(C)CCNC(=S)Nc1ccc(Cl)cc1Cl", "inhibition": "3.74%"}, {"compound": "Cc1cc(=O)n2nc(N3CCC(C(=O)N4CCN(C)CC4)CC3)sc2n1", "inhibition": "-6.22%"}, {"compound": "CCN(CC)S(=O)(=O)c1ccc(C)c(NC(=O)Cn2cnc3cc([N+](=O)[O-])ccc3c2=O)c1", "inhibition": "-5.31%"}, {"compound": "O=C(CSc1nnc(-c2ccccc2)o1)N1CCc2ccccc2C1", "inhibition": "0.6%"}, {"compound": "COc1ccc(-c2nnc(SCC(=O)N3CCc4ccccc4C3)o2)cc1", "inhibition": "55.5%"}, {"compound": "COc1ccc(NC(=O)C(OC)c2ccccc2)cc1Cl", "note": "(centres undefined)", "inhibition": "4.82%"}, {"compound": "COc1cccc(CNc2ccc(F)c(Cl)c2)c1OC", "inhibition": "9.35%"}, {"compound": "O=C(/C=C/c1ccc(Cl)cc1)NCc1ccco1", "inhibition": "-3.37%"}, {"compound": "CCn1c(SCC(=O)Nc2ccc(C)cc2)nc2nc3c(cc2c1=O)COC(C)(C)C3", "inhibition": "11.8%"}, {"compound": "Nc1o[nH]c(=O)c1Cc1ccccc1", "inhibition": "-2.12%"}, {"compound": "CCOC(=O)c1sc(NC(=O)CNCc2cccnc2)c(C(=O)OCC)c1C", "inhibition": "0.97%"}, {"compound": "CCOC(=O)c1sc(NC(=O)CCN2C(=O)c3ccccc3C2=O)c(C(=O)OCC)c1C", "inhibition": "-2.12%"}, {"compound": "CC1CCN(CC(=O)NCc2ccco2)CC1", "inhibition": "-7.7%"}, {"compound": "COC(=O)c1sccc1NC(=O)COc1cccc(C)c1", "inhibition": "0.14%"}, {"compound": "NC(=O)c1ccc(NC(=O)c2ccc(CN3CCOCC3)cc2)cc1", "inhibition": "-7.24%"}, {"compound": "O=C(NC(=S)Nc1ccc(CN2CCOCC2)cc1)c1ccc(-c2ccc(Br)cc2)o1", "inhibition": "42.5%"}, {"compound": "O=C(Nc1ccc(CN2CCOCC2)cc1)c1ccc(-c2cccc(Cl)c2)o1", "inhibition": "8.55%"}, {"compound": "Cc1cc(CSc2ccccc2)ccc1NC(=O)c1ccc(CN2CCOCC2)cc1", "inhibition": "7.66%"}, {"compound": "CC(OC(=O)c1ccccc1Oc1ccccc1)C(=O)NC1CC1", "note": "(centres undefined)", "inhibition": "4.72%"}, {"compound": "O=S(=O)(Nc1nc2ccccc2nc1-[n+]1ccccc1)c1ccc(Cl)cc1", "inhibition": "-0.65%"}, {"compound": "Nc1cc2c3c(cccc3c1)C(=O)N(CCN1CCCC1)C2=O", "inhibition": "18.6%"}, {"compound": "O=C1c2cccc3cc([N+](=O)[O-])cc(c23)C(=O)N1c1ccccc1O", "inhibition": "6.45%"}, {"compound": "Cc1nn(-c2ccccc2)c(Cl)c1C(=O)NCC(=O)O", "inhibition": "4.16%"}, {"compound": "Fc1cccc(-n2ncc(-c3nnnn3-c3ccccc3)c2C(F)(F)F)c1", "inhibition": "-6.57%"}, {"compound": "O=[N+]([O-])c1c(NCCCO)cc(Sc2ccc(Cl)cc2)c2nonc12", "inhibition": "53.5%"}, {"compound": "O=[N+]([O-])c1c(NCc2ccco2)ccc2nonc12", "inhibition": "-3.46%"}, {"compound": "CCC(=O)OCCNc1cc(Sc2nc3ccccc3[nH]2)c2nonc2c1[N+](=O)[O-]", "inhibition": "42.4%"}, {"compound": "CC(=O)OCCCNc1cc(Sc2ccc(C)cc2)c2nonc2c1[N+](=O)[O-]", "inhibition": "13.8%"}, {"compound": "CC(=O)OCCNc1cc(Sc2nc3ccccc3[nH]2)c2nonc2c1[N+](=O)[O-]", "inhibition": "-3.19%"}, {"compound": "O=[N+]([O-])c1c(NCCCO)cc(SCc2ccco2)c2nonc12", "inhibition": "74.7%"}, {"compound": "CC(=O)OCCCNc1cc(Sc2ccc(Cl)cc2)c2nonc2c1[N+](=O)[O-]", "inhibition": "8.58%"}, {"compound": "N/C(=N\\OC(=O)COc1ccccc1Cl)c1ccc(Cl)cc1", "inhibition": "7.15%"}, {"compound": "COc1cc2c(cc1OC)CN(C(=O)CSc1nc(N)c(C#N)cc1C#N)CC2", "inhibition": "-0.19%"}, {"compound": "CCN(CC)CCN(C(=O)c1ccc(Br)s1)c1nc2cc3c(cc2s1)OCO3", "inhibition": "4.27%"}, {"compound": "CCCCNC(=O)CCCCC(=O)N/N=C/c1ccccc1Cl", "inhibition": "-1.94%"}, {"compound": "COc1ccc(O)c(C2=Nc3ccccc3N=C(c3ccco3)C2)c1", "inhibition": "6.13%"}, {"compound": "COc1ccc(NC(=O)NC2CCCCC2C)cc1", "note": "(centres undefined)", "inhibition": "0.36%"}, {"compound": "COc1ccc(C2(C(=O)N3CCCC3)CCOCC2)cc1OC", "inhibition": "-12.9%"}, {"compound": "CCN(CC)C(=O)CC(c1ccc2c(c1)OCO2)c1c(OC)cc(OC)c2c(-c3ccccc3)cc(=O)oc12", "note": "(centres undefined)", "inhibition": "-2.83%"}, {"compound": "COc1cc(OC)c2ccc(=O)oc2c1C(CCN1CCCC(C)C1)c1ccc2c(c1)OCO2", "note": "(centres undefined)", "inhibition": "-5.64%"}, {"compound": "COc1cc(OC)c2c(-c3ccccc3)cc(=O)oc2c1C(CC(=O)N1CCCC1)c1ccc2c(c1)OCO2", "note": "(centres undefined)", "inhibition": "0.92%"}, {"compound": "CCN(CC)CCC(c1ccc(N(C)C)cc1)c1c(OC)cc(OC)c2c(-c3ccccc3)cc(=O)oc12", "note": "(centres undefined)", "inhibition": "14.1%"}, {"compound": "COc1cc(OC)c2c(-c3ccccc3)cc(=O)oc2c1C(CCN1CCCC1)c1ccc2c(c1)OCO2", "note": "(centres undefined)", "inhibition": "77%"}, {"compound": "COc1cc(OC)c2c(-c3ccccc3)cc(=O)oc2c1C(CC(=O)N1CCOCC1)c1ccc2c(c1)OCO2", "note": "(centres undefined)", "inhibition": "0.96%"}, {"compound": "CCN(CC(=O)NCc1ccc(F)cc1)CC(=O)Nc1ccccc1-c1ccccc1", "inhibition": "-6.65%"}, {"compound": "C=CCN1C(=O)C(CC(=O)Nc2ccccc2F)S/C1=N\\c1nccs1", "note": "(centres undefined)", "inhibition": "6.25%"}, {"compound": "CCCNC(=O)C(=O)NCCC1=CCCCC1", "inhibition": "-4.88%"}, {"compound": "COc1cccc(OC)c1C(=O)Nc1c(C)n(C)n(-c2ccccc2)c1=O", "inhibition": "0.17%"}, {"compound": "O=C(COc1ccc(Br)cc1CO)Nc1ccc(F)cc1", "inhibition": "9.43%"}, {"compound": "CCCCN(C)C(=O)C(Cc1ccccc1)NS(=O)(=O)c1ccc2c(c1)CCC(=O)N2", "note": "(centres undefined)", "inhibition": "-4.66%"}, {"compound": "CNC(=S)N(Cc1ccco1)Cc1cc2cc(OC)ccc2[nH]c1=O", "inhibition": "-3.07%"}, {"compound": "CCCCCCNC(=O)N1C/C=C\\C(c2ccc(OC)cc2)N(Cc2ccc(F)cc2)C(=O)C1", "note": "(centres undefined)", "inhibition": "-0.25%"}, {"compound": "C[n+]1c2n(c3ccccc31)N=C(c1ccccc1)CS2", "inhibition": "-4.82% and 0%"}, {"compound": "C[n+]1c2n(c3ccccc31)N=C(c1ccc(-c3ccccc3)cc1)CS2", "inhibition": "5.47%"}, {"compound": "O=C(N/N=C/c1ccc2c(c1)OCO2)c1ccc(COc2cccc3cccnc23)cc1", "inhibition": "0.48%"}, {"compound": "COCC(=O)NNC(=S)Nc1cccc(C)c1C", "inhibition": "9.36%"}, {"compound": "COC(=O)c1ccc(C(=O)OC)c(NC(=S)N2CCOCC2)c1", "inhibition": "5.12%"}, {"compound": "CCN(CC)C(=O)CSc1nnc2nnc3cc(C)ccc3n12", "inhibition": "65.9%"}, {"compound": "CCN(CC)C(=O)CSc1nnc2nnc3cc(OC)ccc3n12", "inhibition": "44%"}, {"compound": "CCOc1ccc(-c2onc(C(F)(F)F)c2-c2cscn2)c(O)c1", "inhibition": "6.75%"}, {"compound": "COc1cc(/C=C/C(=O)O)cc(S(=O)(=O)Nc2ccccc2Oc2ccccc2)c1OC", "inhibition": "-0.26%"}, {"compound": "CSc1sc(C(=O)N2CCCCC2)c(-c2cccs2)c1C#N", "inhibition": "-3.75%"}, {"compound": "Cn1c2c(c(=O)n(C)c1=O)C(C(F)(F)F)(C(F)(F)F)N=C(c1ccccc1Cl)N2", "inhibition": "-9.88%"}, {"compound": "COc1ccc(C2=NC(C(F)(F)F)(C(F)(F)F)c3c(n(C)c(=O)n(C)c3=O)N2)cc1", "inhibition": "-0.04%"}]}]}
